# Reference: PubChem BioAssay (Tox21)
# Values without a mark were called inactive. Active and inactive are the calls of the source. Calls come from the whole dose curve; as a rule, active = well fitted curve in the direction sought with a large enough effect in the repeat runs; inconclusive = weak or mixed curves; inactive = flat fitted curve, though single readings scatter.
# Test: qHTS assay to test for compound auto fluorescence at 535 nm (green) in HepG2 cells (AID 720675)
# Conditions: green autofluorescence 485/535 nm, 1 h; series mostly up to 46 µM; fluorescence, % of fluorescein control: at the top concentration
# From the text: National Center for Advancing Translational Sciences [NCATS]
# NIH Chemical Genomics Center [NCGC]
# U.S. Environmental Protection Agency [EPA]
# National Institutes of Environmental Health Sciences [NIEHS]
# National Toxicology Program [NTP]
# U.S. Food and Drug Administration [FDA]
# Compound auto fluorescence often interferes with screening of the compound library against various biological targets and signaling pathways. Some of these compounds may have fluorophoric properties. Such properties may interfere with the assay outputs resulting in false positives and/or negatives. To decrease such complications and ensure the compound activities are relevant in terms of biological response, the Tox21 10K compound library was screened for auto fluorescence.
# From the fluorophores used as reporter signals in our screening assays, the auto fluorescence equivalencies of compounds against three fluorophores have been evaluated: Triamterene, Fluorescein and Rose Bengal sodium for blue, green and red fluorescence, respectively. The fluorescence intensities were measured using Excitation/Emission wavelengths at 405/460nm, 485/535nm and 540/590nm for blue, green and red labels, respectively. This assay includes the green fluorescence data.
# Tox21 Assay Protocol Summary:
# 2,000 HepG2 cells in 5 uL of culture medium (MEM containing 10% FBS) per well were dispensed into black wall/clear bottom 1536-well plates using a Multidrop Combi Dispenser (ThermoFisher Scientific, Waltham, MA). The assay plates were incubated overnight at 37 C to allow cell attachment to the well bottom, followed by the transfer of 23 nL compound or DMSO vehicle by a pintool work station (Kalypsys , San Diego, CA). After the assay plates were incubated for 1 hr at 37 C and 5% CO2, fluorescence intensities in the assay plates were measured by an Envision (PerkinElmer, Shelton, CT) plate reader using three labels for measuring blue, green and red fluorescence at […] 460, 535 and 590 nm respectively.
# % is set by controls: 0 for no effect and ±100 for the full control effect.
Structure (SMILES),"fluorescence, % of fluorescein control",Potency
Oc1cccc[c]1[Hg][Cl],0.0329%,–
CC(C)NC(C)Cc1ccc(I)cc1 (stereo not given),0.0093%,–
CCCCCc1cc(O)c2c(c1)OC(C)(C)c1ccc(C)cc1-2,0.0006%,–
NC1=NC(=O)N2CC12 (stereo not given),-0.0185%,–
CN(C)CCCCCCN(C)C (tested in a mixture with another compound),-0.0315%,–
C[C@]12C[C@H]3S[C@H]3C[C@@H]1CC[C@@H]1[C@@H]2CC[C@]2(C)[C@@H](O)CC[C@@H]12,-0.114% [at 18.6 µM],–
C[C@@H](CO)NC(=O)[C@@H]1C=C2c3cccc4[nH]cc(c34)C[C@H]2N(C)C1,1.66%,–
O=C(Nc1ccccc1-c1ccc(Cl)cc1)c1cccnc1Cl,0.138% [at 91.3 µM],–
CO[C@H]1[C@@H](O)C[C@H](O[C@H]2[C@@H](O)C[C@H](O[C@H]3[C@@H](O)C[C@H](O[C@H]4CC[C@@]5(C)[C@H](CC[C@@H]6[C@@H]5C[C@@H](O)[C@]5(C)[C@@H](C7=CC(=O)OC7)CC[C@]65O)C4)O[C@@H]3C)O[C@@H]2C)O[C@@H]1C,0.0091%,–
C=C[C@H]1CN2CC[C@H]1C[C@H]2[C@H](OC(=O)OCC)c1ccnc2ccc(OC)cc12,-0.0921%,–
CCOC(=O)C(O)(c1ccc(Cl)cc1)c1ccc(Cl)cc1,–,inactive
CC(=O)OO,0.0022%,–
O=P1(N(CCCl)CCCl)NC(OO)CCO1 (stereo not given),-0.123%,–
CCc1cc(OC)c(C[C@@H](C)N)cc1OC,-0.188% [at 95.7 µM],–
O=c1ccc2cc(O[C@@H]3O[C@H](CO)[C@@H](O)[C@H](O)[C@H]3O)c(O)cc2o1,-0.0341% [at 18.6 µM],–
CCCCc1ccc(C(=O)O)nc1,-0.0255%,–
CN(C)CCCCCCN(C)C,0.0867% [at 91.3 µM],–
CCNCC(O)c1cccc(O)c1 (stereo not given),-0.0099% [at 18.6 µM],–
Cc1cc(C(C)(C)c2ccc(O)c(C)c2)ccc1O,0.0334% [at 91.3 µM],–
F/C(COc1ccc2c(c1)[nH]c1ccccc12)=C1/CN2CCC1CC2,0.0066%,–

Structure (SMILES),"fluorescence, % of fluorescein control",Potency
O=c1c2ccccc2[se]n1-c1ccccc1,0.0136%,–
Clc1ccc2c(c1)C(c1ccccc1)=NCc1nncn1-2,0.0083%,–
CCC/C=C/C=C/C(=O)O[C@H]1/C(=C/C(=O)OC)C[C@H]2C[C@H]([C@@H](C)O)OC(=O)C[C@H](O)C[C@@H]3C[C@H](OC(C)=O)C(C)(C)[C@](O)(C[C@@H]4C/C(=C/C(=O)OC)C[C@H](/C=C/C(C)(C)[C@]1(O)O2)O4)O3,0.0001%,–
C[C@]12CC[C@H](O)C[C@H]1CC[C@@H]1[C@@H]2CC[C@]2(C)[C@@H](c3ccc(=O)oc3)C[C@H]3O[C@]132,0.0186%,–
N#CC1(N2CCCCC2)CCCCC1,-0.165%,–
C/C=C(\CC)C(=O)NC(N)=O,-0.139%,–
CNC(C)Cc1ccccc1 (stereo not given),0.026% [at 91.3 µM],–
CN1CCCC(=C(c2cccs2)c2cccs2)C1,0.17%,–
OC(c1ccccc1)(c1ccccc1)C1CN2CCC1CC2 (stereo not given),-0.0026%,–
O=C(C[C@@H]1NCCC[C@H]1O)Cn1cnc2cc(Br)c(Cl)cc2c1=O,0.0604%,–
C[C@]12C=CC(=O)C=C1CC[C@@H]1[C@@H]2CC[C@]2(C)OC(=O)CC[C@@H]12,-0.166%,–
CC(=O)O[C@H]1CC[C@H]2[C@@H]3CCC4=CC(=O)CCC4=C3C=C[C@]12C,0.236%,–
C[C@]12CCC(=O)C[C@@H]1CC[C@@H]1[C@@H]2CC[C@@]2(C)[C@H]1CC[C@]2(C)O,-0.0289%,–
CC(=O)[C@H]1CC[C@H]2[C@@H]3CC[C@@H]4C[C@H](O)CC[C@]4(C)[C@H]3CC[C@]12C,-0.0807%,–
O[C@H]1[C@H]2[C@H](O)CCCN2C[C@H]1O,-0.0012%,–
C[C@]12CC[C@@H]3c4ccc(OC(=O)N(CCCl)CCCl)cc4CC[C@H]3[C@@H]1CC[C@@H]2OP(=O)(O)O,–,inactive
CCCCCN(C)CCC(O)(P(=O)(O)O)P(=O)(O)O,0.0019%,–
CCN1C[C@]2(COC)[C@H](O)C[C@H](OC)[C@@]34[C@@H]5C[C@@]6(O)[C@H](OC(=O)c7ccccc7)[C@@H]5[C@@](OC(C)=O)([C@@H]([C@H](OC)[C@H]23)[C@@H]14)[C@@H](O)[C@@H]6OC,0.0218%,–
CC(=O)[C@@]1(O)CC[C@H]2[C@@H]3CCC4=CC(=O)CC[C@]4(C)C3(F)[C@@H](O)C[C@@]21C (stereo not given in full),-0.0374%,–
Cc1cc(C)cc(C(=O)OC2C[C@H]3CC[C@@H](C2)N3C)c1 (stereo not given in full),-0.0219%,–
